For 16 compounds, Potency and activity change, positive = activation results are on record in PubChem BioAssay (Tox21).

The nature of assay [1]: qHTS assay to identify small molecule agonists of the hypoxia (HIF-1) signaling pathway - cell viability counter screen (AID 1224844; calls by dose curve; note: nearly all actives have a fitted effect of over 50% in size; note: potency is the fitted concentration of half-maximal effect). The procedure, abridged: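 Same wells as the HIF-1 reporter screen; ME-180 cells carrying HRE-bla, 17 hr treatment at 37C; CellTiter-Glo luminescence read after 30 min at room temperature.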
Assay [2] is described as follows: qHTS assay to identify small molecule agonists of H2AX - cell viability counter screen (AID 1224847; calls by dose curve; note: nearly all actives have a fitted effect of over 30% in size; note: potency is the fitted concentration of half-maximal effect). A digest of the protocol:
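Compounds tested at 15 concentrations were incubated 3 hr at 37C with wild-type CHO-K1 cells; cellular ATP-based luminescence (CellTiter-Glo) indicated viability.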
For orientation: qHTS replaces the single test concentration by a dilution series.

A short description of assay [3]: qHTS assay to identify small molecule antagonists of the estrogen related receptor (ERR) signaling pathway from Tox21 library (AID 1224848). Note: nearly all actives have a fitted effect of over 50% in size. Note: potency is the fitted concentration of half-maximal effect. A digest of the protocol: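 Quantitative high-throughput format: ERR reporter cells (2,000/well) pre-incubated 6 h, treated 18 h at 37 C with compounds in DMSO alongside positive and negative controls, then read by ONE-Glo luminescence.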

Assay [4] is described as follows: qHTS assay to identify small molecule agonists of the estrogen related receptor (ERR) signaling pathway from Tox21 library (AID 1224849; calls by dose curve; note: nearly all actives have a fitted effect of over 15% in size). The note with it: ERR reporter cell line, ONE-Glo luciferase, 18 h; at 92.4 µM (top of the series) unless noted. The procedure, abridged:
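Reporter cells (ERR, NTP source) treated with Tox21 10K compounds 18 h, 37 C. Readout: ONE-Glo luminescence, 30 min RT.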

Assay [5] in a line: qHTS RealTime-Glo MT Cell Viability Assay in HepG2 cells - 24 hour (AID 1224867). Note: nearly all actives have a fitted effect of over 50% in size. Note: potency is the fitted concentration of half-maximal effect. A digest of the protocol: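 Viability was tracked continuously by NanoLuc luminescence from prosubstrate reduced by living HepG2 cells, at successive time points over 40 h of compound exposure. Cells with reagent were preincubated 5 h at 37 °C before compound addition.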
The nature of assay [6]: qHTS RealTime-Glo MT Cell Viability Assay in HEK293 cells - 32 hour (AID 1224868). Note: nearly all actives have a fitted effect of over 50% in size. Note: potency is the fitted concentration of half-maximal effect. The procedure, abridged:
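Viability tracked continuously by luminescence as live cells reduce a prosubstrate for NanoLuc; HEK293 cells preincubated 5 h, compound-treated at 37 C, and read at 0, 8, 16, 24, 32 and 40 h.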

A short description of assay [7]: A CellTox Green Cytotoxicity Assay to monitor cytotoxicity in HEK293 cells - 0 hour (AID 1224869). Note: nearly all actives have a fitted effect of over 50% in size. A digest of the protocol: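 Homogeneous no-lysis format: HEK293 cell suspension mixed with CellTox Green reagent, seeded, incubated 5 h at 37 C/5% CO2, then dosed by pintool with compound in DMSO.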
Assay [8] can be described thus: qHTS RealTime-Glo MT Cell Viability Assay in HepG2 cells - 40 hour (AID 1224870). Note: nearly all actives have a fitted effect of over 50% in size. Note: potency is the fitted concentration of half-maximal effect. The procedure, abridged:
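HepG2 cells (600/well) mixed with RealTime-Glo MT reagent, settled 5 h at 37 C/5% CO2 before compound addition. Nonlytic NanoLuc luminescence from viable-cell prosubstrate reduction read repeatedly during 40 h treatment at 37 C.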

Assay [9] can be described thus: qHTS assay to identify small molecule agonists of H2AX (AID 1224845; active = well fitted activation curve with a large enough effect in the signal ratio in the repeat runs, not every such curve was filed as active; the % refers to the signal ratio). The procedure, abridged:
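Wild-type CHO-K1 cells, plated overnight, exposed 3hr at 37C to 15 concentrations (0.76% DMSO final). Lysed, then HTRF anti-pH2AX (S139) cryptate and anti-H2AX-d2 antibodies, 24 hr room temperature; 665/620 nm emission read.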

A short description of assay [10]: qHTS assay to identify small molecule agonists of the hypoxia (HIF-1) signaling pathway (AID 1224846; active = well fitted activation curve with a large enough effect in the signal ratio in the repeat runs, not every such curve was filed as active; the % refers to the signal ratio; note: potency is the fitted concentration of half-maximal effect). The procedure, abridged:
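In ME-180 cells bearing an HRE-bla construct, 17 h treatment with DMSO-dissolved compounds at 37C was followed by CCF4-AM loading to quantify reporter induction.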

Structures are written as SMILES. Where “and” joins values, the source holds several entries; their conditions need not be identical. Equal entries are not always repeated. A number with no mark means an inactive call. Records with an inconclusive call do not appear. Calls of active or inactive are those of the source. Unless noted, calls come from the whole dose curve; as a rule, active = well fitted curve in the direction sought with a large enough effect in the repeat runs; inconclusive = weak or mixed curves; inactive = no such curve, though single readings can be large; an effect the other way counts as inactive or inconclusive.
% is set by controls: 0 for no effect and ±100 for the full control effect.

Consider `N=C1C=CC(=C(c2ccc(N)cc2)c2ccc(N)cc2)C=C1`, for which the Potency entry in assay [1] and in [7] was “inactive” throughout. The Potency in assay [2] was 28.4 µM (active); in assay [3], 2.17 µM (active); in assay [5], 24.5 µM (active); in [6], 2.19 µM (active); in [8], 38.9 µM (active). Besides, the activity change, positive = activation in assay [4] is -66.1%.
As to `CCN(C(=O)c1cc(C)cc(OC[C@H](C)Nc2ccncc2)c1)C(C)C`, the Potency entry in assay [1], in assay [9], in [5], in [6], in [7] and in [8] was “inactive” throughout.
Turning to `O=[N+]([O-])c1cc(Cl)c(Cl)c(Cl)c1Cl`, the Potency result in assay [1], in [10], in [2], in assay [5], in assay [7] and in assay [8] was “inactive” each time. In assay [4], the activity change, positive = activation was -25.7%.
Turning to `O=C(O)c1c(Cl)cccc1Cl`, the Potency result in assay [1], in assay [10], in assay [2], in [5], in assay [6] and in [7] was “inactive” in each case. The Potency result in assay [8] is “inactive”.
In the case of `CO[Si](CCCNc1ccccc1)(OC)OC`, the Potency entry in assay [1], in assay [10], in assay [2], in assay [5], in assay [6] and in assay [7] was “inactive” each time. In addition, the Potency entry in assay [8] was “inactive”.
On to `C1CCCC1`, for which the Potency result in assay [1], in [10], in assay [2], in assay [3], in [6] and in [7] was “inactive” throughout. The Potency result in assay [8] was “inactive”. The activity change, positive = activation in assay [4] is 9.59%.
For `NC(=NCCCCCCN=C(N)/N=C(\N)Nc1ccc(Cl)cc1)/N=C(\N)Nc1ccc(Cl)cc1`, the Potency was 24.4 µM (active) in assay [1] and 8.67 µM (active) [middle of 5 runs] in [6]. Besides, the Potency entry in [10] and in [7] was “inactive” throughout.
Take `N/C(=N\N=C\c1ccc(Cl)cc1)N/N=C/c1ccc(Cl)cc1`: the values for the Potency in [1] and in [3] were 23.9 µM (active) and 29.8 µM (active), respectively. In addition, the Potency entry in [9] and in assay [7] was “inactive” each time.
Take `CCN(CC)CCNC(=O)c1c(C)[nH]c(/C=C2\C(=O)Nc3ccc(F)cc32)c1C`: the Potency was 9.52 µM (active) in assay [1], 21.3 µM (active) in assay [5], 10.7 µM (active) in assay [6] and 15.1 µM (active) in assay [8]. In assay [10], the Potency entry was “inactive”.
Take `O=C1CCCc2c1cc1ccc3cccc4ccc2c1c34`: the figures for the Potency in assay [1], in assay [10] and in assay [6] were 44.2 µM (active), 49.6 µM (active) and 11.1 µM (active), respectively. For the same compound, the Potency result in assay [5], in [7] and in assay [8] was “inactive” each time.
On to `CCCCCCOC(=O)c1ccc(O)cc1`, for which the Potency result in assay [1], in assay [3], in [5], in assay [7] and in assay [8] was “inactive” throughout. Further, the Potency is 89.9 µM (active) and 101 µM (active) in assay [2]; 43.7 µM (active) and 21.9 µM (active) in assay [6]. The activity change, positive = activation in [4] was 67.7% (active) and 70.3% (active).
With `CC(C)n1nc(-c2cc3cc(O)ccc3[nH]2)c2c(N)ncnc21`, the figures for the Potency in assay [1], in assay [3] and in assay [6] were 1.9 µM (active), 1.06 µM (active) and 0.239 µM (active), respectively. Further, the Potency entry in assay [10], in [2] and in [7] was “inactive” each time.
For `CCCCCCCC[N+](CCCCCCCC)(CCCCCCCC)CCCCCCCC`, the Potency is 13.8 µM (active) in assay [1]; 17.9 µM (active) in assay [2]; 0.768 µM (active) in assay [3]; 24.5 µM (active) in assay [5]; 6.15 µM (active) in [6]; 24.5 µM (active) in assay [8]. Also, in assay [4], the activity change, positive = activation is -81.8%. Further, the Potency entry in assay [7] was “inactive”.
For `CCCCCCCCCCC=O`, the Potency result in [1], in assay [10], in [2], in assay [3], in [5] and in assay [6] was “inactive” each time. Also, the Potency entry in [7] and in assay [8] was “inactive” each time. Moreover, the activity change, positive = activation in [4] was 0.203%.
`O=[N+]([O-])c1ccccc1Nc1ccccc1`: the Potency result in assay [1], in assay [10], in [2], in assay [5], in assay [6] and in assay [7] was “inactive” in each case. The Potency entry in assay [8] was “inactive”.
As to `Nc1ccc2cc(S(=O)(=O)O)cc(O)c2c1N=Nc1ccccc1C(F)(F)F`, the Potency result in assay [1], in [10], in [3], in assay [5], in assay [6] and in assay [7] was “inactive” in each case. Besides, the Potency entry in [8] was “inactive”. For the same compound, the activity change, positive = activation in assay [4] is 0.11%.
